Measured values from PubChem BioAssay (NCATS).
Inconclusive results are not listed. Activity calls are given as the source filed them. Unless noted, the call rests on the fitted dose curve; in most records, active means well fitted curve in the direction sought with a large enough effect; inconclusive means small, poorly fitted or top-dose-only effect, or another doubt; inactive means no such curve, though single readings can be large; an effect the other way counts as inactive or inconclusive.

How the values were obtained:
[1] = target: Metallo-beta-lactamase type 2 (Klebsiella pneumoniae) (UniProt C7C422); assay: qHTS to identify inhibitors of the New Delhi Metallo-beta-lactamase (NDM): assay validation screen against the NCATS LOPAC Collection (AID 1794843); conditions: NDM-1 enzyme, nitrocefin hydrolysis, absorbance 485 nm; series mostly up to 38.4 µM;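 further: nitrocefin turnover by NDM-1 measured as 485 nm absorbance at plateau; on the % scale 0 is the no-effect control and ±100 the full control effect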
Summary of the method: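 NDM-1 at 2 nM final in 50 mM HEPES pH 7.0, 1 uM ZnSO4, 0.01% Tween20, preincubated with LOPAC compounds pinned in DMSO; 50 uM nitrocefin (stock) added. Hydrolysis read as absorbance at 485 nm in the plateau phase.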

[2] = target: Glutathione peroxidase 1 (Homo sapiens) (UniProt P07203); assay: Primary qHTS Assay for Inhibitors of Recombinant Selenoprotein Glutathione Peroxidase 1 (GPX1) (AID 1845191); conditions: recombinant GPX1, GR-coupled NADPH fluorescence, 15 min; series mostly up to 48.8 µM; further: nearly all actives have a fitted effect of over 65% in size
Summary of the method: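 GR-coupled assay: compounds preincubated 30 min at room temperature with GPX1, then reaction started with CHP; final 10 nM GPX1, 1 mM GSH, 0.5 mM CHP, 0.5 mM NADPH, 100 nM GR, 0.01% BSA, pH 7.5 Tris buffer. NADPH fluorescence (340/450 nm) read at 0 and 15 min.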

[3] = target: Phospholipid hydroperoxide glutathione peroxidase GPX4 (Homo sapiens) (UniProt P36969); assay: Primary qHTS Assay for Inhibitors of Recombinant Selenoprotein Glutathione Peroxidase 4 (GPX4) (AID 1845192); conditions: recombinant GPX4, GR-coupled NADPH fluorescence, 15 min; series mostly up to 50 µM; further: nearly all actives have a fitted effect of over 65% in size
Summary of the method: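 GR-coupled assay: recombinant GPX4 preincubated 30 min with compound at room temperature; final 200 nM GPX4, 1 mM GSH, 0.5 mM cumene hydroperoxide, 0.5 mM NADPH, 100 nM GR, 0.01% BSA, pH 7.5 Tris. NADPH fluorescence (340/450 nm) read at 0 and 15 min.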

[4] = NCATS anti-infectives library activity on HEK293 viability as a counter-qHTS vs the C. elegans viability qHTS (AID 1745854); conditions: HEK293 viability counter-screen; series mostly up to 41.8 µM;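 further: HEK293 cells exposed to compounds for 24 hr before the viability read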; further: potency means the concentration at half of the fitted maximal effect
Summary of the method: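 Compounds were acoustically plated (several concentrations, 1:5, final up to 41.7 uM), then 1500 HEK293 cells added per well and incubated 24 hr at 37C, 5% CO2. CellTiter-Glo was added and luminescence read after 10 min.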

[5] = NCATS anti-infectives library activity on the primary C. elegans qHTS viability assay (AID 1745855; calls by dose curve; further: potency means the concentration at half of the fitted maximal effect); conditions: C. elegans worm area imaging, day 7; series mostly up to 83.3 µM
Summary of the method: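 Viability read-out is GFP fluorescence of PE254-GFP-FLuc C. elegans, measured by laser cytometry (488 nm) at day 0, 3 and 7. Ten L1 worms per well were incubated 7 days at 21 °C with compounds and bacterial capsules in S medium.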

[6] = Viability counterscreen for antagonist of constitutive androstane receptor (CAR) against the NCATS DSHEA and TCM libraries (AID 1794837); conditions: CAR reporter cell line viability counterscreen, qHTS; series mostly up to 40 µM;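 further: compound exposure lasted 24 h before viability reading; 0% is about no effect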
Summary of the method: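 HepG2-CYP2B6-hCAR cells, 2,500/well, were exposed 24 hr at 37C to substances together with 48 uM CITCO (final). Viability was read as CellTiter-Fluor fluorescence (Ex/Em 405/540 nm) after 1 hr.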

[7] = Viability counterscreen for agonist of constitutive androstane receptor (CAR) against the NCATS DSHEA and TCM libraries (AID 1794838); conditions: HepG2 cell viability counterscreen, CAR agonist assay, co-treated with 0.75 µM CAR antagonist; series mostly up to 40 µM;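 further: HepG2 cells with CYP2B6 reporter and hCAR plus 0.75 µM PK11195 antagonist; 0% is about no effect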
Summary of the method: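 HepG2-CYP2B6-hCAR cells (2,500/well) treated 24 h at 37C with compounds plus 0.75 uM PK11195; viability read by CellTiter-Fluor fluorescence, Ex/Em 405/540 nm.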

[8] = target: Nuclear receptor subfamily 1 group I member 3 (Homo sapiens) (UniProt Q14994); assay: Primary qHTS for agonist of constitutive androstane receptor (CAR) against the NCATS DSHEA and TCM libraries (AID 1794839); conditions: CAR agonist reporter cells, qHTS luminescence, CAR antagonist co-added at 0.75 µM; series mostly up to 40 µM;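 further: HepG2 cells expressing human CAR with a CYP2B6 reporter plus PK11195 antagonist; 0% is about no effect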
Summary of the method: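 HepG2-CYP2B6-hCAR cells, 2,500/well, attached 5 h, then dosed with 0.75 µM PK11195 (final) for 24 h at 37 °C. Luciferase luminescence read (ONE-Glo); CellTiter-Fluor viability (Ex/Em 405/540 nm) in same wells; CITCO positive control.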

[9] = HepG2 viability counterscreen (readout 2: ATP content) against the NCATS DSHEA and TCM libraries (AID 1794840); conditions: ATP content luminescence; series mostly up to 27.3 µM; further: 0% is about no effect
Summary of the method: (§1)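 HepG2 cells, 1,000/well, attached ~4 h, then exposed ~24 h at 37C to substances. Protease activity read by fluorescence of 25 uM GF-AFC (Ex/Em 380/510 nm) after 30 min; ATP then by CellTiter-Glo luminescence.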

[10] = HepG2 viability counterscreen (readout 1: protease activity) against the NCATS DSHEA and TCM libraries (AID 1794841); conditions: qHTS concentration series; series mostly up to 27.3 µM;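 further: cells exposed to compounds for about 24 h before the protease read; 0% is about no effect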
Summary of the method: as §1

[11] = target: Cytochrome P450 3A4 (Homo sapiens) (UniProt P08684); assay: qHTS for inhibitors of CYP3A4 against the NCATS DSHEA and TCM libraries (AID 1919971); conditions: recombinant CYP3A4 enzyme activity, luminescence qHTS; series mostly up to 34.1 µM;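 further: on the % scale 0 is the no-effect control and ±100 the full control effect; inhibition lowers luminescence from luciferin made by CYP3A4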
Summary of the method: (§2)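 Read-out is luminescence after P450-Glo detection (30 min, RT). Before that: 15 min compound–enzyme preincubation, then 30-45 min reaction with 1x NADPH regeneration solution, substrate concentration isoform-specific.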

[12] = target: Cytochrome P450 2D6 (Homo sapiens) (UniProt P10635); assay: qHTS for inhibitors of CYP2D6 against the NCATS DSHEA and TCM libraries (AID 1919972); conditions: CYP2D6 enzymatic inhibition, luminescence qHTS; series mostly up to 34.1 µM; further: on the % scale 0 is the no-effect control and ±100 the full control effect
Summary of the method: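 Luminescent P450-Glo read-out of CYP2D6 turnover of a luciferin substrate after NADPH-driven reaction of 30-45 min at room temperature. Compounds were first preincubated 15 min with enzyme at titrated concentrations; quinidine was the intraplate control.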

[13] = target: Cytochrome P450 2C9 (Homo sapiens) (UniProt P11712); assay: qHTS for inhibitors of CYP2C9 against the NCATS DSHEA and TCM libraries (AID 1919973); conditions: recombinant CYP2C9 enzyme activity, luminescence; series mostly up to 34.1 µM;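 further: luminogenic pro-luciferin CYP2C9 substrate turned into luciferin with NADPH regeneration; on the % scale 0 is the no-effect control and ±100 the full control effect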
Summary of the method: as §2

[14] = target: Cytochrome P450 2C19 (Homo sapiens) (UniProt P33261); assay: qHTS for inhibitors of CYP2C19 against the NCATS DSHEA and TCM libraries (AID 1919974); conditions: CYP2C19 enzyme inhibition, luminescence qHTS; series mostly up to 34.1 µM;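 further: luminescence from luciferin released by CYP2C19 oxidation of a pro-luciferin substrate; on the % scale 0 is the no-effect control and ±100 the full control effect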
Summary of the method: as §2

[15] = target: Nicotinamide N-methyltransferase (Homo sapiens) (UniProt P40261); assay: Confirmatory Screen for Target Class Profiling of Small Molecule Inhibitors of Methyltransferases (AID 1745852); conditions: MTase-Glo luminescence, SAH detection, recombinant enzyme; measured here: NNMT max response; stronger effect = lower value
[16] = target: Phenylethanolamine N-methyltransferase (Homo sapiens) (UniProt P11086); assay: as above; conditions: MTase-Glo luminescence, SAH detection, recombinant enzyme; measured here: PNMT max response; stronger effect = lower value
[17] = target: Luciferin 4-monooxygenase (Photinus pyralis) (UniProt P08659); assay: Primary firefly luciferase (FLuc) qHTS assay for identification of artifact compounds. (AID 1845220); conditions: purified firefly luciferase, luminescence, 5 min; series mostly up to 54.1 µM; further: nearly all actives have a fitted effect of over 60% in size
Summary of the method: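 Titrated compounds were incubated 15 min at RT, protected from light, with luciferin and ATP at 10 uM; reaction started with 10 nM FLuc, luminescence imaged at 5 min, and concentration-response fitted by Hill equation.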

[18] = Primary fluorescence-based thiol-reactive (MSTI) qHTS assay for identification of artifact compounds. (AID 1845221); conditions: MSTI thiol-reactivity probe, 1 h; series mostly up to 53.8 µM;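 further: thiol-reactive compounds lower the probe fluorescence signal; nearly all actives have a fitted effect of over 65% in size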
Summary of the method: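 qHTS titration of compound; 4 uM MSTI, PBS pH 7.4, 2% DMSO; 1 h RT, dark; fluorescence 525/598 nm; normalized to Acetyl-MSTI and MSTI; 4-parameter Hill fit.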

[19] = test system: Nanoluciferase (engineered Oplophorus gracilirostris luciferase); assay: Primary Nanoluciferase (NLuc) qHTS assay for identification of artifact compounds. (AID 1845222); conditions: NLuc-conditioned medium, Nano-Glo luminescence, 5 min; series mostly up to 54.1 µM;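 further: NLuc secreted into diluted conditioned medium of S16 cells; 0% = DMSO and -100% = no enzyme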
Summary of the method: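 qHTS format, against NLuc in S16 cell-conditioned medium. Nano-Glo substrate 1:100 was added after 15 min at room temperature. Luminescence was taken after a further 5 min.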

[20] = Primary redox qHTS assay for identification of artifact compounds. (AID 1845223); conditions: Amplex Red/HRP redox cycling with DTT, fluorescence; series mostly up to 53.8 µM;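 further: 0% = DMSO and 100% = reference compound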
Summary of the method: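 Amplex Red (25 uM) and HRP (250 mU/mL) in HBSS, with compounds for 15 min, then 250 uM DTT for 30 min, room temperature, dark. Fluorescence 525/598 nm read; normalized to DMSO and 10 uM DA3003; Hill fit.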

Chain of Phospholipid hydroperoxide glutathione peroxidase GPX4 (Homo sapiens) (P36969 whole entry, looked up): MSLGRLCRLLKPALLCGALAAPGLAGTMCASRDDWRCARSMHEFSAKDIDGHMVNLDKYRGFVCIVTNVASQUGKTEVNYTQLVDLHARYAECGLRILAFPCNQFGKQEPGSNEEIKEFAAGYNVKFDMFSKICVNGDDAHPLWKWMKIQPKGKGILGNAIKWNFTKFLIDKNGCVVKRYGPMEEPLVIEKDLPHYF
Chain of Glutathione peroxidase 1 (Homo sapiens) (P07203 whole entry, looked up): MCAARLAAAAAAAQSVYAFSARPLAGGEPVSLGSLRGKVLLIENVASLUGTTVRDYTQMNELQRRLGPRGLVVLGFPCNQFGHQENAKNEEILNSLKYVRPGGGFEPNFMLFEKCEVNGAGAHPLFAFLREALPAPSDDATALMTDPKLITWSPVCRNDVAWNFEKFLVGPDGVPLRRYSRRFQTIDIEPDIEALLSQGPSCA
Chain of Metallo-beta-lactamase type 2 (Klebsiella pneumoniae) (C7C422 whole entry, looked up): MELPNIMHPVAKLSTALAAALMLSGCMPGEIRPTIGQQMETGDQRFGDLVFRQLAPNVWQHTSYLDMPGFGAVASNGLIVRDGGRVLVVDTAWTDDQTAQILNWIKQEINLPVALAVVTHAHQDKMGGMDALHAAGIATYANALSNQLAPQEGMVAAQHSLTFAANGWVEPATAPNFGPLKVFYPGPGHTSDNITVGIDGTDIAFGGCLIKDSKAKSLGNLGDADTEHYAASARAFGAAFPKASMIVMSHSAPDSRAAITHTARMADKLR
Chain of Nicotinamide N-methyltransferase (Homo sapiens) (P40261 whole entry, looked up): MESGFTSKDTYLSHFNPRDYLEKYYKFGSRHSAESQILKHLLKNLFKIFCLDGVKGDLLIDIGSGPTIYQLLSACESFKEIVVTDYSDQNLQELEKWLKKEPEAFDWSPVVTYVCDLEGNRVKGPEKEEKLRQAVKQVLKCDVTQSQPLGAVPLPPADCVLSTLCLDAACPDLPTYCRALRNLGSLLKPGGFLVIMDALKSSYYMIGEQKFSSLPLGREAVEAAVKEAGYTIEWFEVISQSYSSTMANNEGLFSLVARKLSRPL
Chain of Phenylethanolamine N-methyltransferase (Homo sapiens) (P11086 whole entry, looked up): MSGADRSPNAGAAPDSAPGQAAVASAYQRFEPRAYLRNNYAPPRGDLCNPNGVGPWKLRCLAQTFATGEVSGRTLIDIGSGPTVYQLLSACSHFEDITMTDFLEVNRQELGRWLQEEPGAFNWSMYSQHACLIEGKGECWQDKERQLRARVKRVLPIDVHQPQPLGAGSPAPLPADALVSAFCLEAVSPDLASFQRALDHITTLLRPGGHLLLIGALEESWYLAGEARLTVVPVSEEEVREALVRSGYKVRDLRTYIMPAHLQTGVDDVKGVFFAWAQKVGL
Chain of Nuclear receptor subfamily 1 group I member 3 (Homo sapiens) (Q14994 whole entry, looked up): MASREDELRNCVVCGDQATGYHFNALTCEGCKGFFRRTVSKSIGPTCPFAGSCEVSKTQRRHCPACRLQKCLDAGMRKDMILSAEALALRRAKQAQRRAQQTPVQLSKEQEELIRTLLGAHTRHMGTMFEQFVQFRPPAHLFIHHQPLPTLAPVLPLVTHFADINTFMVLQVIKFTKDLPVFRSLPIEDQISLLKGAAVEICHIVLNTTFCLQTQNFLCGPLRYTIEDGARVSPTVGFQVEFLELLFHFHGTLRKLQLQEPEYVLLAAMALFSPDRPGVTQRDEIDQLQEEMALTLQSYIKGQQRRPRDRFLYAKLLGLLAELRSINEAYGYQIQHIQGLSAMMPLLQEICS
Chain of Cytochrome P450 2C19 (Homo sapiens) (P33261 whole entry, looked up): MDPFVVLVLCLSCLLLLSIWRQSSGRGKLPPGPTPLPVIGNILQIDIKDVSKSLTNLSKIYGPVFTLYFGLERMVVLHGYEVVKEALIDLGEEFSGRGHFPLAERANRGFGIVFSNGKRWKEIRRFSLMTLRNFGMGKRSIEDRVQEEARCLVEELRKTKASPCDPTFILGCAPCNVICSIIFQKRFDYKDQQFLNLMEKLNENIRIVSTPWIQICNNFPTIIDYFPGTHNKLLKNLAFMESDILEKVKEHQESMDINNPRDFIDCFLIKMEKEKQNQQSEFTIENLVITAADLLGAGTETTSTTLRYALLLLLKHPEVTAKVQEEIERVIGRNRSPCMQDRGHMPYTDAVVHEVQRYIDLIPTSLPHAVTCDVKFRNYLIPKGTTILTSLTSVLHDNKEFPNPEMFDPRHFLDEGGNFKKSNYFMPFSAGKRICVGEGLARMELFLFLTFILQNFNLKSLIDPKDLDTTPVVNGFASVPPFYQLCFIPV
Chain of Cytochrome P450 2D6 (Homo sapiens) (P10635 whole entry, looked up): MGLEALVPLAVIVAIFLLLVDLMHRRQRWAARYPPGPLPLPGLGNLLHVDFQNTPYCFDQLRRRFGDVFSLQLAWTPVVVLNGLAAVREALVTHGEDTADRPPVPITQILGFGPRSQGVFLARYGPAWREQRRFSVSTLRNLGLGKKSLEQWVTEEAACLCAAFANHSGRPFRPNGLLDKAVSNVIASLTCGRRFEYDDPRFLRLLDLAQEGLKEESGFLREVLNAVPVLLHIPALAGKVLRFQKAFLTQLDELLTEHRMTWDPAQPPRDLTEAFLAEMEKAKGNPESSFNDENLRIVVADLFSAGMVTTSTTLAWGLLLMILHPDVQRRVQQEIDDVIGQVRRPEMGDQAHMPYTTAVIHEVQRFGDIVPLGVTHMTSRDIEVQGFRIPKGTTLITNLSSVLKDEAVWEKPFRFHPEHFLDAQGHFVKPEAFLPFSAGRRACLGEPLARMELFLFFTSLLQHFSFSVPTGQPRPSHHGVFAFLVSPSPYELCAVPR
Chain of Cytochrome P450 2C9 (Homo sapiens) (P11712 whole entry, looked up): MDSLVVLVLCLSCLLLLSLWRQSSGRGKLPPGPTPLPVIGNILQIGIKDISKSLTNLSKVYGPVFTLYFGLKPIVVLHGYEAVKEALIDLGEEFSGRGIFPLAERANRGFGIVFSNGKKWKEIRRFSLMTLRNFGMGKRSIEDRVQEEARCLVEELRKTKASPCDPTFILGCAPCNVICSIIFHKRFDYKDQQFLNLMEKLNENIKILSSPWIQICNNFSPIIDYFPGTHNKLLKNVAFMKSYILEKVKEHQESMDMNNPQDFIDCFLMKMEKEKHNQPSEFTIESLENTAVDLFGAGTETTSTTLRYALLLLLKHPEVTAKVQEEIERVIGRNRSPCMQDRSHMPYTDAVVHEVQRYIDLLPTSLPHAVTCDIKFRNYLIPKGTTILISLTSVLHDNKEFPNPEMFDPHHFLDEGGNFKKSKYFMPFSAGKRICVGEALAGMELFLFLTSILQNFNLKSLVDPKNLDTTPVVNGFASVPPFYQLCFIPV
Chain of Cytochrome P450 3A4 (Homo sapiens) (P08684 whole entry, looked up, canonical isoform): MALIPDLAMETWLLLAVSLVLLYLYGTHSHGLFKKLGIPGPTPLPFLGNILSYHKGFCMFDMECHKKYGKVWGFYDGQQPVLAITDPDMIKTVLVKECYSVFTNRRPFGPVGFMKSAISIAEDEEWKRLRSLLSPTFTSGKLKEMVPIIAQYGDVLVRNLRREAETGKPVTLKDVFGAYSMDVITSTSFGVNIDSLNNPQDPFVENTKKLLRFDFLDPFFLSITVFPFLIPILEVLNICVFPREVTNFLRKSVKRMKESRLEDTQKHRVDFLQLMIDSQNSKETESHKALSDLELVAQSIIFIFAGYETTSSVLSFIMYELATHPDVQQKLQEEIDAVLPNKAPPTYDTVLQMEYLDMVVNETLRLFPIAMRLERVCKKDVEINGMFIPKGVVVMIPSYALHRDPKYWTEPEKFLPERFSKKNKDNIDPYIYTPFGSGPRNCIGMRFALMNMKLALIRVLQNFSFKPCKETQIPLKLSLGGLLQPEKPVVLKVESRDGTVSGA

CCC(NC(C)C)C(O)c1ccc(O)c(O)c1 (stereo not drawn)
inactive: outcome [1] | Potency [2] | Potency [3]

O=c1ccc2ccccc2o1
inactive: Potency [4] | Potency [5] | outcome [6] | outcome [7] | outcome [8] | outcome [9] | outcome [10] | Potency [2] | Potency [3] | outcome [11] | outcome [12] | outcome [13] | Potency [14]

CC[C@H](C)C(=O)O[C@H]1CCC=C2C=C[C@H](C)[C@H](CC[C@@H]3C[C@@H](O)CC(=O)O3)[C@H]21
inactive: outcome [1] | Potency [2] | Potency [3]
-8.02%: activity [15]
-5.04%: activity [16]

CC(C)(C)NC(=O)[C@@H]1CN(Cc2cccnc2)CCN1C[C@@H](O)C[C@@H](Cc1ccccc1)C(=O)N[C@H]1c2ccccc2C[C@H]1O
inactive: Potency [4] | Potency [2] | Potency [3] | outcome [17] | Potency [18] | Potency [19] | outcome [20]

COc1cc2c(cc1O)CC[C@@H]1[C@@H]2CC[C@]2(C)[C@@H](O)CC[C@@H]12
inactive: outcome [1] | Potency [3]

O=C1CCC(c2ccc(-n3ccnc3)cc2)=NN1
inactive: outcome [1] | Potency [2] | Potency [3]

CCCn1c(=O)[nH]c(=O)c2[nH]cnc21
inactive: outcome [1] | Potency [2] | Potency [3]

COc1cccc2c1C(=O)c1c(O)c3c(c(O)c1C2=O)C[C@@](O)(C(C)=O)C[C@@H]3O[C@H]1C[C@H](N)[C@H](O)[C@H](C)O1
active: Potency [4] 5.62 µM | Potency [5] 5.78 µM
inactive: Potency [2] | Potency [3]

CC(O)(P(=O)(O)O)P(=O)(O)O
inactive: activity change, negative = cytotoxicity [4] 0.883% [at 8.35 µM] | Potency [2] | Potency [3]

C[N+]1(CCCCC[N+]2(C)CCCC2)CCCC1
inactive: outcome [1] | Potency [2] | Potency [3]

N[C@@H](Cc1cnc[nH]1)C(=O)O
inactive: outcome [1] | Potency [2] | Potency [3]

NC(=NCCCCCCN=C(N)/N=C(\N)Nc1ccc(Cl)cc1)/N=C(\N)Nc1ccc(Cl)cc1
-67.4%: activity [16]
active: Potency [5] 11.5 µM
inactive: Potency [3] | outcome [17] | Potency [18] | Potency [19] | outcome [20]
-51.5%: activity [15]

Nc1cc(Cl)c(NC2=NCCN2)c(Cl)c1
inactive: outcome [1] | Potency [2] | Potency [3]

C=C1C(=C/C=C2\CCC[C@]3(C)[C@@H]([C@H](C)/C=C/[C@@H](O)C4CC4)CC[C@@H]23)C[C@@H](O)C[C@@H]1O
inactive: Potency [4] | Potency [2] | Potency [3]
